In PubChem BioAssay (NCATS):
Inconclusive results are not listed. Active and inactive are the calls of the source. The call rests on the fitted dose curve; in most records, active means well fitted cell-killing curve with a large enough effect; inconclusive means small, poorly fitted or top-dose-only effect, or effect the other way; inactive means no such curve, though single readings can be large or run the other way.

What was measured:
[1] = Viability qHTS for spleen associated tyrosine kinase inhibitor (SYKi) naive MV4-11 cells (AID 1963823); further: nearly all actives have a fitted effect of over 40% in size
Method in brief: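 Seeding of 500 SYKi-naive MV4-11 cells per well onto pre-dispensed compounds preceded a 72 hr incubation at 37 C. Luminescent CellTiter-Glo signal, read after 10 min at room temperature, reflected viable cells.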

[2] = Viability qHTS for spleen associated tyrosine kinase inhibitor (SYKi) drug resistant MV4-11 cells (AID 1963824); further: nearly all actives have a fitted effect of over 35% in size
Method in brief: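 SYK-inhibitor-resistant MV4-11 AML cells were seeded at 500 per well onto compound and cultured 72 hours (37 °C, 5% CO2). CellTiter-Glo was then added, and after 10 min at room temperature, luminescence gave viability.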
Potency means the concentration at half of the fitted maximal effect.

SMILES | Potency [1] | Potency [2]
CCOC(=O)[C@H](CCc1ccccc1)N[C@@H](C)C(=O)N1C2CCCCC2C[C@H]1C(=O)O (stereo partly drawn) | 16.4 µM (active) | 6.51 µM (active)
CC(=O)OC(C)C(C)(O)C(=O)O[C@@H]1CC[C@]2(C)CC(=O)C(=C(C)C)C[C@H]2[C@]1(C)OC(C)=O (stereo partly drawn) | 5.63 µM (active) | inactive
CCc1cccc(CC)c1-n1c(C=C(C)C)c(C(=O)N2CCNCC2)cc(-c2nc(-c3ccc(C(F)(F)F)cc3)cs2)c1=O | inactive | inactive
C=C(C)C(=O)OC1CC2(C)OC(=CC2=O)C(=C)CC2OC(=O)C(=C)C12 (stereo not drawn) | 0.255 µM (active) | 0.36 µM (active)
COC(=O)N/N=C/c1c[n+]([O-])c2ccccc2[n+]1[O-] | inactive | inactive
C=CC(C)(C)C12Nc3c(ccc4c3OC(C)(C)C=C4)C1(O)CC1C(=O)N3CCCC3C(=O)N12 (stereo not drawn) | inactive | 4.47 µM (active)
COc1cc(CCc2ccc(OCC=C(C)C)cc2)cc(OC)c1OC | 14.3 µM (active) | 5.7 µM (active)
C=C1C2(C)CC3C4(C)OC(C5OC56C4=CC(=O)OC6(C)C)C3(C)C13C(=O)OC(C)C3(O)C2=O (stereo not drawn) | inactive | inactive
NC1(C(=O)NC(CCO)c2ccc(Cl)cc2)CCN(c2ncnc3[nH]ccc23)CC1 (stereo not drawn) | 2.31 µM (active) | 4.11 µM (active)
